High-throughput results as filed in PubChem.
RXFP1 ag: qHTS Assay for Agonists of the Relaxin Receptor RXFP1 | Relaxin receptor 1 (Homo sapiens), Q9HBX9 | HEK293T-RXFP1 cAMP TR-FRET, 30 min; response scale: percent of porcine relaxin response, buffer zero | Potency, µM (titrated, usually from 57.5 µM), actives largely listed as activators | 370,000 tested, 0.3% active; active means well fitted activation curve with a large enough effect; inconclusive means small, poorly fitted or top-dose-only effect; further: nearly all actives have a fitted effect of over 60% in size
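HEK293 cells stably expressing RXFP1, treated 30 min at 37C with compounds plus PDE4 inhibitor Ro 20174; cAMP measured by HTRF TR-FRET. Normalized to buffer and 29 nM porcine relaxin; EC50 by Hill fit.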
gsp antagonist: qHTS for Antagonists of gsp, the Etiologic Mutation Responsible for Fibrous Dysplasia/McCune-Albright Syndrome: qHTS. 340,000 tested, 0.4% active. gsp-mutant cells, cAMP HTRF, 30 min. Potency, µM (top dose mostly 76.9 µM), most hits filed as inhibitors. AID 624288, 2012; calls by dose curve; cell line not stated here;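 further: intracellular cAMP measured with PDE inhibitor Ro 20-1724 present during compound exposure; nearly all actives have a fitted effect of over 65% in size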
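G418-selected cells were plated in DMEM/10% FBS for 16-24 h at 37C, then treated with compounds plus the PDE inhibitor […] (300 uM solution added) for 30 min at 37C. Intracellular cAMP was measured by HTRF after 30 min lysis at room temperature.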
TSHR antagonist: Antagonists of the Thyroid Stimulating Hormone Receptor: HTS campaign. activity change, negative = inhibition, % at 11.5 µM. TSHR-expressing cells, TSH-stimulated cAMP HTRF, 2 h; active compounds read low. 330,000 tested, 0.2% active;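 active means activity change below a set negative limit, meaning inhibition stronger than a set level, cut at about -70% in these data; inconclusive means activity change between two set negative limits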
Target sequence (P16473 whole entry, looked up): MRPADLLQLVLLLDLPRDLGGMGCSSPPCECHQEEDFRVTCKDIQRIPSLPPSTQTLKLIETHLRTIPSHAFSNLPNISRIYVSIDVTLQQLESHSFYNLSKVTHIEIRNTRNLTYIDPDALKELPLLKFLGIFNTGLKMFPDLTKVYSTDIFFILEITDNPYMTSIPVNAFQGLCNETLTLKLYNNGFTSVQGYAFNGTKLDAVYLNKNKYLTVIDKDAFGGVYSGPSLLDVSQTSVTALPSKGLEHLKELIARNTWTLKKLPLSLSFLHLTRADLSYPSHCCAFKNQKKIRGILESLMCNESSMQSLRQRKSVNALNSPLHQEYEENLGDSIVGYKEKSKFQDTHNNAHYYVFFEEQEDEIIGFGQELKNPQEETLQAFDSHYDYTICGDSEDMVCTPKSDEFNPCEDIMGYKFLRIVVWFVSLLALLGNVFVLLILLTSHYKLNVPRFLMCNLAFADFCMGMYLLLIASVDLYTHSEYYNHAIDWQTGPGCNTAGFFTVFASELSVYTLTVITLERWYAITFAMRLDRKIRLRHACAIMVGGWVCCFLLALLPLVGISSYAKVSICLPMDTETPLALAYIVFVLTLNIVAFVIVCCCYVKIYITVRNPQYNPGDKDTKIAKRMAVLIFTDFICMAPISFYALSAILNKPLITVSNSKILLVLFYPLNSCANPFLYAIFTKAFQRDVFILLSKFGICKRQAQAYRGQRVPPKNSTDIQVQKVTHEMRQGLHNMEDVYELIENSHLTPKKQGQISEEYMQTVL
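Cell-based HTRF cAMP assay; TSHR cells + compound, TSH EC80 (4nM final), 2 h, 37 deg C. Lysis with anti-cAMP cryptate and cAMP-d2, 30 min RT, read 665/620 nm.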
gsp ag: qHTS for Agonist of gsp, the Etiologic Mutation Responsible for Fibrous Dysplasia/McCune-Albright Syndrome: qHTS | Potency, µM (doses to about 76.9 µM), most hits filed as activators | AID 624287, 2012 | 340,000 tested, 0.13% active | gsp mutant cells, cAMP HTRF, 30 min; active means well fitted activation curve with a large enough effect; inconclusive means small, poorly fitted or top-dose-only effect, or another doubt; inactive means no such curve, though single readings can be large or run the other way; cell line not stated here;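 further: phosphodiesterase inhibitor Ro 20-1724 added with compounds to block cAMP breakdown; nearly all actives have a fitted effect of over 60% in size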
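Cells in DMEM/10% FBS with G418 were pretreated with compounds in DMSO plus […] (300 uM stock) for 30 min at 37C. cAMP was measured by HTRF (cAMP-d2 plus anti-cAMP antibody-K) after 30 min at room temperature.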
RXFP1 antagonist: qHTS Assay for Antagonists of the Relaxin Receptor RXFP1; Relaxin receptor 1 (Homo sapiens), Q9HBX9; HEK293-RXFP1, relaxin-stimulated cAMP HTRF, 30 min; active compounds read low; activity change, negative = inhibition, % at 57.5 µM; 350,000 tested, 0.59% active;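 active means activity change of -60% or lower, but not beyond a set lower limit; inconclusive means change between -60% and -40%, or beyond the set limit; inactive means change above -40%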
A number is an active result; 0 = inactive; ? = inconclusive; - = no result given; [ ] = remark or other dose. In the library only some 1% were active in any assay of this set; here they are far more common.

SMILES	RXFP1 ag	gsp antagonist	TSHR antagonist	gsp ag	RXFP1 antagonist
N#Cc1nc(-c2ccc(COc3ccc(Cl)cc3)o2)oc1N1CCC(C(N)=O)CC1	0	-	-	-	0
O=C(C=Cc1ccccc1O)c1ccccc1O	-	0	-	0	-66.2
Cc1c(C(=O)N2CCCC2)sc(NC(=O)c2cccc(Cl)c2)c1C#N	0	?	0	0	0
O=C1OC(/C(=C\Nc2cc(Cl)ccc2O)[N+](=O)[O-])c2ccccc21 (stereo not given)	0	0	0	0[15.4 µM]	-82
Cc1sc2ncn(CC(=O)N3CCN(c4ccc(Cl)cc4)CC3)c(=O)c2c1S(=O)(=O)N1CCN(c2ncccn2)CC1	0	-	-	-	-
Cc1ccc(-n2ncc(C(=O)NCCN3CCC(Cc4ccccc4)CC3)c2C2CCN(C(=O)OC(C)(C)C)CC2)cc1	0	-	-	-	-69
CC1CN(Cc2c(O)ccc3c(=O)c(-c4ccccc4)coc23)CC(C)O1 (stereo not given)	0	0	0	0[15.4 µM]	0
Cc1ccc(/C=N/n2c(-c3cccnc3)n[nH]c2=S)s1	0	7.94µM	0	0	0
CCCCN1C(=O)c2[nH]nc(-c3ccccc3O)c2C1c1ccc(OCc2ccccc2)cc1 (stereo not given)	0	-	-	-	0
COc1ccc(S(=O)(=O)N2CCOC23CCN(C(=O)c2c(F)cccc2Cl)CC3)cc1	0	0	0	0	0
COc1ccc(NC(=O)c2nnn(CC(=O)Nc3cccc(C)c3C)c2N)c(OC)c1	0	-	-	-	0
O=C(CSc1nc(-c2ccc(F)cc2)[nH]c1-c1ccc(F)cc1)Nc1ccc2c(c1)OCO2	0	-	-	-	-60.0
Cc1nn(C)c(C)c1N1C(=O)c2cccc3c(Br)ccc(c23)C1=O	0	0	0	13µM	0
Cc1c(NC(=O)c2ccc(Br)o2)cccc1-c1nc2ccccc2o1	0	-	-	-	-
C=C(CC)C(=O)c1ccc(OCC(=O)O)c(Cl)c1Cl	0	?	0	-	-71
CC1CCCCC1NC(=O)COC(=O)c1c2c(nc3ccccc13)/C(=C\c1ccco1)CC2 (stereo not given)	-	0	-	?	-65.5
O=C(NCc1ccc(F)cc1)c1cnc(N2CCCCC2)c2ccccc12	0	-	-	-	-61.8
Fc1ccc(C2CC(c3ccccc3)Nc3ncnn32)cc1 (stereo not given)	0	11µM	0	0	-
COc1ccc(NC(=O)COC(=O)Cc2c(F)cccc2Cl)cc1	0	45µM	0	?	0
COCCNC(=O)CSc1nc(-c2ccccc2C)nc2c1c(=O)n(C)c(=O)n2C	0	-	-	-	0
Cc1nc(SC(C)C(=O)NCC2CCCO2)c2cc(-c3ccccc3)sc2n1 (stereo not given)	0	0	0	0[15.4 µM]	-68.7
CCc1ccc(CN(Cc2ccco2)C(=O)c2ccc(OC)cc2)cc1	0	-	-	-	-63
O=C(NC12CC3CC(CC(C3)C1)C2)c1ccc(Br)o1	0	0	0	0	-110
Nn1cnc2c([nH]c3ccccc32)c1=O	0	0	0	0	0
Oc1c(Cl)cc(Cl)cc1Sc1cc(Cl)cc(Cl)c1O	0	-	-92	-	?
SMILES	RXFP1 ag	gsp antagonist	TSHR antagonist	gsp ag	RXFP1 antagonist
CCOC(=O)c1c(C)[nH]c(C(=O)COC(=O)CCC(=O)c2ccc3c(c2)OCCO3)c1C	0	28µM	0	0	0
CC(=O)Nc1ccc(NS(=O)(=O)c2cc([N+](=O)[O-])ccc2C)cc1	0	-	0	0[15.4 µM]	0
Clc1cccc(-n2ncc3c(NCCC4=CCCCC4)ncnc32)c1	0	-	-	-	0
Cc1sc2c(c1C)c(=O)n(-c1ccc(Cl)cc1)c(=O)n2Cc1cc(=O)n2cc(Br)ccc2n1	0	-	-	-	0
c1ccc2c(c1)ncn2CCCOc1ccc2c(c1)CCC2	0	28.2µM	0	0	0
O=[N+]([O-])c1ccc(CSc2nnc3ccccn23)cc1	0	0	0	18µM	0
Cc1ccc(Oc2cc(NC(=O)CCCn3nc([N+](=O)[O-])cc3C)cc([N+](=O)[O-])c2)cc1	0	0	-70	0	-
CCCCCCCCC/C(=N\O)c1ccccn1	0	0	0	0[15.4 µM]	-69
CCc1ccc(NC(=O)c2ccc3c(=O)n4c(nc3c2)CCCCC4)cc1	0	?	0	0	0
CCOc1ccc(C2C=C(c3ccccc3)Nc3nnnn32)cc1 (stereo not given)	0	0	0	0	0
O=C(Nc1ccncc1)C1CC(=O)N(c2ccccc2)C1 (stereo not given)	-	0	-	0[15.4 µM]	0
Cc1cccc(C(=O)NNC(=O)C(=O)NC(C)(C)C)c1	0	0	0	0	0
Cc1cc(NCCCO)n2nc(-c3cccs3)cc2n1	0	0	0	0[15.4 µM]	0
O=C(Nc1ccccc1O)c1ccccc1O	0	25µM	0	0	0
Cc1ccc(C)c(N2CCN(S(=O)(=O)c3ccc(-c4cc(C(F)(F)F)on4)s3)CC2)c1	0	-	-	-	0
CNc1oc(/C=C/c2cc(OC)c(OC)c(OC)c2)nc1C#N	?	-	-	-	0
Cc1ccc(C)c2sc(NC(=O)c3ccc(S(=O)(=O)N4CCC(C)CC4)cc3)nc12	0	-	-	-	-
COc1cc2c(cc1NC(=O)CN(C)Cc1ccc(OC)c(OC)c1)oc1ccccc12	0	39.8µM	0	0	0
CCCCNC(=O)CCCn1c(=O)c2ccccc2n(Cc2ccc(Cl)cc2)c1=O	0	-	-	-	-
COc1cc(CN2CCc3nc(N4CCN(c5ccccn5)CC4)ncc3C2)cc(OC)c1OC	0	-	-	-	-79
CCN(CC)C(=O)CSc1ncnc2sc(-c3ccccc3)cc12	0	39.8µM	0	0	0
O=C(COc1ccccc1O)Nc1ccc(Cl)cc1	0	35.5µM	0	0	0
Cc1ccccc1CNC(=O)CN1CCSc2ccccc21	0	-	-	-	-
O=C1NC(Cc2c[nH]c3ccccc23)C(=O)N1Cc1ccccc1 (stereo not given)	0	0	0	?	0
COc1ccc(-c2csc(NC(=O)c3ccccc3NS(=O)(=O)c3ccc(F)c(F)c3)n2)cc1	0	32µM	-88	0[15.4 µM]	0
CC(C)CC(=O)Nc1nnc(S(=O)(=O)N(CC(C)C)c2ccccc2)s1	0	-	-	-	0
COc1ccc(Cn2nnnc2C(c2ccccn2)N2CCN(c3cc(Cl)ccc3C)CC2)cc1 (stereo not given)	0	0	-92.7	0	0
Cc1cc2oc(C(=O)Nc3nc(-c4ccccc4)ns3)c(C)c2cc1Cl	0	-	-	-	0
